Test results taken from PubChem BioAssay AID1159580 (chemical genetic matrix, 2015).
About 2,000 (36%) of roughly 5,500 compounds were called active. Not shown: some 18% with an inconclusive outcome. No stated cut-off is given here; in the data, active means normalized growth mostly below about 0.91 (no sharp cut-off); inconclusive means no clear call, values can overlap the other calls; inactive means mostly above about 0.92. The list shows a part of the results.

Assay: chemical genetic growth profiling, strain panel (AID 1159580);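 further: tested at 20 µM; growth read once vehicle control cultures reached saturation at 30 °C; 1 = growth at the plate median or of vehicle wells; lower values mean less growth of the strain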
Details: growth OD

Measured: normalized growth

C#CCCCCCCCCCCCC(O)CC(O)CO (configuration not stated)
active: S. cerevisiae deletion strains, locus YLR113W, strain HOG1, active compounds read low 0.832 | S. cerevisiae deletion strains, locus YNL183C, strain NPR1, active compounds read low 0.774 | S. cerevisiae deletion strains, locus YOR231W, strain MKK1, active compounds read low 0.851
inactive: S. cerevisiae deletion strains, locus YJR075W, strain HOC1, active compounds read low 0.987 | S. cerevisiae deletion strains, locus YKL009W, strain mrt4, active compounds read low 1 | S. cerevisiae deletion strains, locus YKL068W, active compounds read low 1.01 | S. cerevisiae deletion strains, locus YKL085W, strain MDH1 (second series), active compounds read low 1.01 | S. cerevisiae deletion strains, locus YKL085W, strain MDH1, active compounds read low 1.01 | S. cerevisiae deletion strains, locus YKL160W, strain elf1, active compounds read low 0.97 | S. cerevisiae deletion strains, locus YKL190W, strain CNB1, active compounds read low 0.999 | S. cerevisiae deletion strains, locus YKR001C, strain vps1, active compounds read low 1 | S. cerevisiae deletion strains, locus YKR026C, strain gcn3, active compounds read low 0.982 | S. cerevisiae deletion strains, locus YKR091W, strain srl3, active compounds read low 0.979 | S. cerevisiae deletion strains, locus YLL001W, strain dnm1, active compounds read low 0.961 | S. cerevisiae deletion strains, locus YLL026W, active compounds read low 0.993 | S. cerevisiae deletion strains, locus YLL041C, strain sdh2, active compounds read low 0.986 | S. cerevisiae deletion strains, locus YLR027C, strain aat2, active compounds read low 0.986 | S. cerevisiae deletion strains, locus YLR039C, strain RIC1, active compounds read low 1.08 | S. cerevisiae deletion strains, locus YLR058C, strain SHM2, active compounds read low 1 | S. cerevisiae deletion strains, locus YLR102C, strain apc9, active compounds read low 1.01 | S. cerevisiae deletion strains, locus YLR221C, strain rsa3, active compounds read low 0.974 | S. cerevisiae deletion strains, locus YLR258W, strain gsy2, active compounds read low 0.99 | S. cerevisiae deletion strains, locus YLR262C, strain YPT6 (second series), active compounds read low 0.966 | S. cerevisiae deletion strains, locus YLR262C, strain YPT6, active compounds read low 1.07 | S. cerevisiae deletion strains, locus YLR268W, strain sec22, active compounds read low 1 | S. cerevisiae deletion strains, locus YLR320W, strain mms22, active compounds read low 0.946 | S. cerevisiae deletion strains, locus YLR330W, strain CHS5, active compounds read low 0.99 | S. cerevisiae deletion strains, locus YLR342W, strain FKS1 (second series), active compounds read low 0.975 | S. cerevisiae deletion strains, locus YLR342W, strain FKS1, active compounds read low 0.985 | S. cerevisiae deletion strains, locus YLR357W, strain rsc2, active compounds read low 0.954 | S. cerevisiae deletion strains, locus YLR370C, strain arc18, active compounds read low 0.985 | S. cerevisiae deletion strains, locus YLR371W, strain rom2, active compounds read low 1.01 | S. cerevisiae deletion strains, locus YLR384C, strain iki3, active compounds read low 0.98 | S. cerevisiae deletion strains, locus YLR418C, strain cdc73, active compounds read low 1.02 | S. cerevisiae deletion strains, locus YML016C, strain PPZ1, active compounds read low 1 | S. cerevisiae deletion strains, locus YML032C, strain rad52, active compounds read low 1.02 | S. cerevisiae deletion strains, locus YML120C, strain ndi1, active compounds read low 0.986 | S. cerevisiae deletion strains, locus YML124C, strain tub3, active compounds read low 1.01 | S. cerevisiae deletion strains, locus YMR058W, strain fet3, active compounds read low 0.991 | S. cerevisiae deletion strains, locus YMR078C, strain ctf18, active compounds read low 1 | S. cerevisiae deletion strains, locus YMR125W, strain sto1, active compounds read low 0.967 | S. cerevisiae deletion strains, locus YMR129W, active compounds read low 0.988 | S. cerevisiae deletion strains, locus YMR205C, strain PFK2, active compounds read low 0.962 | S. cerevisiae deletion strains, locus YMR223W, strain ubp8, active compounds read low 1.01 | S. cerevisiae deletion strains, locus YMR231W, strain pep5, active compounds read low 0.974 | S. cerevisiae deletion strains, locus YMR263W, strain SAP30, active compounds read low 1 | S. cerevisiae deletion strains, locus YMR307W, strain GAS1, active compounds read low 1.19 | S. cerevisiae deletion strains, locus YNL067W, strain RPL9B, active compounds read low 0.987 | S. cerevisiae deletion strains, locus YNL071W, strain lat1, active compounds read low 0.988 | S. cerevisiae deletion strains, locus YNL128W, strain TEP1, active compounds read low 1.01 | S. cerevisiae deletion strains, locus YNL153C, strain GIM3, active compounds read low 1 | S. cerevisiae deletion strains, locus YNL209W, strain ssb2, active compounds read low 0.996 | S. cerevisiae deletion strains, locus YNL233W, strain BNI4, active compounds read low 0.991 | S. cerevisiae deletion strains, locus YNL248C, strain rpa49, active compounds read low 0.97 | S. cerevisiae deletion strains, locus YNL250W, strain rad50, active compounds read low 1.03 | S. cerevisiae deletion strains, locus YNL271C, strain bni1, active compounds read low 1.02 | S. cerevisiae deletion strains, locus YNL298W, strain CLA4, active compounds read low 1.01 | S. cerevisiae deletion strains, locus YNL307C, strain MCK1, active compounds read low 0.98 | S. cerevisiae deletion strains, locus YNL322C, strain KRE1 (second series), active compounds read low 0.978 | S. cerevisiae deletion strains, locus YNL322C, strain KRE1, active compounds read low 1 | S. cerevisiae deletion strains, locus YNR049C, strain mso1, active compounds read low 0.992 | S. cerevisiae deletion strains, locus YNR052C, strain pop2, active compounds read low 1.01 | S. cerevisiae deletion strains, locus YOL006C, strain TOP1, active compounds read low 0.96 | S. cerevisiae deletion strains, locus YOL012C, strain htz1 0.976 | S. cerevisiae deletion strains, locus YOL147C, strain pex11, active compounds read low 1 | S. cerevisiae deletion strains, locus YOR001W, strain rrp6, active compounds read low 0.998 | S. cerevisiae deletion strains, locus YOR061W, strain CKA2, active compounds read low 0.921 | S. cerevisiae deletion strains, locus YOR069W, strain VPS5, active compounds read low 1 | S. cerevisiae deletion strains, locus YOR070C, strain gyp1, active compounds read low 0.977 | S. cerevisiae deletion strains, locus YOR080W, strain dia2, active compounds read low 0.994 | S. cerevisiae deletion strains, locus YOR083W, strain WHI5, active compounds read low 0.95 | S. cerevisiae deletion strains, locus YOR106W, strain vam3, active compounds read low 0.977 | S. cerevisiae deletion strains, locus YOR136W, strain idh2, active compounds read low 0.998 | S. cerevisiae deletion strains, locus YOR144C, strain elg1, active compounds read low 1.01 | S. cerevisiae deletion strains, locus YOR184W, strain ser1, active compounds read low 1.01 | S. cerevisiae deletion strains, locus YOR265W, strain rbl2, active compounds read low 0.99 | S. cerevisiae deletion strains, locus YOR270C, strain vph1, active compounds read low 0.944 | S. cerevisiae deletion strains, locus YOR290C, strain snf2, active compounds read low 0.948 | S. cerevisiae deletion strains, locus YOR316C, strain cot1, active compounds read low 1.01 | S. cerevisiae deletion strains, locus YPL051W, strain arl3, active compounds read low 0.989 | S. cerevisiae deletion strains, locus YPL055C, strain LGE1, active compounds read low 0.994 | S. cerevisiae deletion strains, locus YPL078C, strain atp4, active compounds read low 0.981 | S. cerevisiae deletion strains, locus YPL106C, strain sse1, active compounds read low 0.981 | S. cerevisiae deletion strains, locus YPL240C, strain hsp82, active compounds read low 0.998 | S. cerevisiae deletion strains, locus YPL241C, strain CIN2, active compounds read low 1 | S. cerevisiae deletion strains, locus YPL256C, strain CLN2, active compounds read low 0.881 | S. cerevisiae deletion strains, locus YPR119W, strain clb2, active compounds read low 1.01 | S. cerevisiae deletion strains, locus YPR141C, strain kar3, active compounds read low 1.04 | S. cerevisiae deletion strains, locus YPR163C, strain tif3, active compounds read low 0.997 | S. cerevisiae deletion strains, locus YPR167C, strain met16, active compounds read low 1.01 | S. cerevisiae deletion strains, strain wtn01, active compounds read low 1.01 | S. cerevisiae strains, strain wild type, active compounds read low 0.992
